Values joined by “and” are separate entries in the source; they are usually repeats but may differ in a detail not shown here. Equal values may be shown once. Hit rate of the full screen: of about 5,500 compounds, about 2,000 (36%) were called active. Another 18% or so got no clear call; they are omitted. No stated cut-off is given here; in the data, active means normalized growth mostly below about 0.91 (no sharp cut-off); inconclusive means no clear call, values can overlap the other calls; inactive means mostly above about 0.92. This is one part of the list.
Test: chemical genetic growth profiling, strain panel (AID 1159580);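 further: tested at 20 µM; growth read once vehicle control cultures reached saturation at 30 °C; 1 = growth at the plate median or of vehicle wells; lower values mean less growth of the strain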
Details: growth OD

Measured: normalized growth

CC1(C)NC(=O)N(c2ccc([N+](=O)[O-])c(C(F)(F)F)c2)C1=O
inactive: S. cerevisiae deletion strains, locus YJR075W, strain HOC1, active compounds read low 1.01 | S. cerevisiae deletion strains, locus YKL009W, strain mrt4, active compounds read low 0.969 | S. cerevisiae deletion strains, locus YKL068W, active compounds read low 0.992 | S. cerevisiae deletion strains, locus YKL085W, strain MDH1 (second series), active compounds read low 0.988 | S. cerevisiae deletion strains, locus YKL085W, strain MDH1, active compounds read low 0.988 | S. cerevisiae deletion strains, locus YKL160W, strain elf1, active compounds read low 0.988 | S. cerevisiae deletion strains, locus YKL190W, strain CNB1, active compounds read low 1.01 | S. cerevisiae deletion strains, locus YKR001C, strain vps1, active compounds read low 0.975 | S. cerevisiae deletion strains, locus YKR026C, strain gcn3, active compounds read low 0.984 | S. cerevisiae deletion strains, locus YKR091W, strain srl3, active compounds read low 0.989 | S. cerevisiae deletion strains, locus YLL001W, strain dnm1, active compounds read low 0.986 | S. cerevisiae deletion strains, locus YLL026W, active compounds read low 0.98 | S. cerevisiae deletion strains, locus YLL041C, strain sdh2, active compounds read low 0.988 | S. cerevisiae deletion strains, locus YLR027C, strain aat2, active compounds read low 0.986 | S. cerevisiae deletion strains, locus YLR039C, strain RIC1, active compounds read low 0.984 | S. cerevisiae deletion strains, locus YLR058C, strain SHM2, active compounds read low 1.02 | S. cerevisiae deletion strains, locus YLR102C, strain apc9, active compounds read low 0.965 | S. cerevisiae deletion strains, locus YLR113W, strain HOG1, active compounds read low 1.03 | S. cerevisiae deletion strains, locus YLR221C, strain rsa3, active compounds read low 0.98 | S. cerevisiae deletion strains, locus YLR258W, strain gsy2, active compounds read low 0.984 | S. cerevisiae deletion strains, locus YLR262C, strain YPT6 (second series), active compounds read low 0.94 | S. cerevisiae deletion strains, locus YLR262C, strain YPT6, active compounds read low 0.988 | S. cerevisiae deletion strains, locus YLR268W, strain sec22, active compounds read low 0.974 | S. cerevisiae deletion strains, locus YLR320W, strain mms22, active compounds read low 0.995 | S. cerevisiae deletion strains, locus YLR330W, strain CHS5, active compounds read low 1.01 | S. cerevisiae deletion strains, locus YLR342W, strain FKS1 (second series), active compounds read low 1.03 | S. cerevisiae deletion strains, locus YLR342W, strain FKS1, active compounds read low 0.983 | S. cerevisiae deletion strains, locus YLR357W, strain rsc2, active compounds read low 0.98 | S. cerevisiae deletion strains, locus YLR370C, strain arc18, active compounds read low 0.971 | S. cerevisiae deletion strains, locus YLR371W, strain rom2, active compounds read low 0.98 | S. cerevisiae deletion strains, locus YLR384C, strain iki3, active compounds read low 0.989 | S. cerevisiae deletion strains, locus YLR418C, strain cdc73, active compounds read low 0.942 | S. cerevisiae deletion strains, locus YML016C, strain PPZ1, active compounds read low 1.02 | S. cerevisiae deletion strains, locus YML032C, strain rad52, active compounds read low 0.986 | S. cerevisiae deletion strains, locus YML120C, strain ndi1, active compounds read low 0.991 | S. cerevisiae deletion strains, locus YML124C, strain tub3, active compounds read low 0.981 | S. cerevisiae deletion strains, locus YMR058W, strain fet3, active compounds read low 0.987 | S. cerevisiae deletion strains, locus YMR078C, strain ctf18, active compounds read low 0.988 | S. cerevisiae deletion strains, locus YMR125W, strain sto1, active compounds read low 0.972 | S. cerevisiae deletion strains, locus YMR129W, active compounds read low 0.986 | S. cerevisiae deletion strains, locus YMR205C, strain PFK2, active compounds read low 0.972 | S. cerevisiae deletion strains, locus YMR223W, strain ubp8, active compounds read low 0.983 | S. cerevisiae deletion strains, locus YMR231W, strain pep5, active compounds read low 0.981 | S. cerevisiae deletion strains, locus YMR263W, strain SAP30, active compounds read low 1 | S. cerevisiae deletion strains, locus YMR307W, strain GAS1, active compounds read low 1.01 and 0.988 | S. cerevisiae deletion strains, locus YNL067W, strain RPL9B, active compounds read low 0.987 | S. cerevisiae deletion strains, locus YNL071W, strain lat1, active compounds read low 0.996 | S. cerevisiae deletion strains, locus YNL128W, strain TEP1, active compounds read low 1 | S. cerevisiae deletion strains, locus YNL153C, strain GIM3, active compounds read low 1.01 | S. cerevisiae deletion strains, locus YNL175C, strain NOP13, active compounds read low 0.979 | S. cerevisiae deletion strains, locus YNL183C, strain NPR1, active compounds read low 0.946 | S. cerevisiae deletion strains, locus YNL197C, strain WHI3, active compounds read low 0.968 | S. cerevisiae deletion strains, locus YNL209W, strain ssb2, active compounds read low 0.988 | S. cerevisiae deletion strains, locus YNL224C, strain SQS1, active compounds read low 0.991 | S. cerevisiae deletion strains, locus YNL233W, strain BNI4, active compounds read low 1.01 | S. cerevisiae deletion strains, locus YNL248C, strain rpa49, active compounds read low 0.98 | S. cerevisiae deletion strains, locus YNL250W, strain rad50, active compounds read low 0.987 | S. cerevisiae deletion strains, locus YNL271C, strain bni1, active compounds read low 0.966 | S. cerevisiae deletion strains, locus YNL298W, strain CLA4, active compounds read low 0.975 | S. cerevisiae deletion strains, locus YNL307C, strain MCK1, active compounds read low 0.98 | S. cerevisiae deletion strains, locus YNL322C, strain KRE1 (second series), active compounds read low 0.991 | S. cerevisiae deletion strains, locus YNL322C, strain KRE1, active compounds read low 1.01 and 0.995 | S. cerevisiae deletion strains, locus YNR049C, strain mso1, active compounds read low 0.984 | S. cerevisiae deletion strains, locus YNR052C, strain pop2, active compounds read low 0.977 | S. cerevisiae deletion strains, locus YOL006C, strain TOP1, active compounds read low 0.959 | S. cerevisiae deletion strains, locus YOL012C, strain htz1 0.756 | S. cerevisiae deletion strains, locus YOL147C, strain pex11, active compounds read low 0.976 | S. cerevisiae deletion strains, locus YOR001W, strain rrp6, active compounds read low 0.989 | S. cerevisiae deletion strains, locus YOR061W, strain CKA2, active compounds read low 1.01 | S. cerevisiae deletion strains, locus YOR069W, strain VPS5, active compounds read low 1.01 | S. cerevisiae deletion strains, locus YOR070C, strain gyp1, active compounds read low 0.987 | S. cerevisiae deletion strains, locus YOR080W, strain dia2, active compounds read low 0.987 | S. cerevisiae deletion strains, locus YOR083W, strain WHI5 (second series), active compounds read low 0.979 | S. cerevisiae deletion strains, locus YOR083W, strain WHI5, active compounds read low 0.99 | S. cerevisiae deletion strains, locus YOR106W, strain vam3, active compounds read low 0.981 | S. cerevisiae deletion strains, locus YOR136W, strain idh2, active compounds read low 0.977 | S. cerevisiae deletion strains, locus YOR144C, strain elg1, active compounds read low 0.976 | S. cerevisiae deletion strains, locus YOR184W, strain ser1, active compounds read low 0.975 | S. cerevisiae deletion strains, locus YOR231W, strain MKK1, active compounds read low 1.01 | S. cerevisiae deletion strains, locus YOR265W, strain rbl2, active compounds read low 0.987 | S. cerevisiae deletion strains, locus YOR270C, strain vph1, active compounds read low 0.974 | S. cerevisiae deletion strains, locus YOR290C, strain snf2, active compounds read low 0.996 | S. cerevisiae deletion strains, locus YOR316C, strain cot1, active compounds read low 0.99 | S. cerevisiae deletion strains, locus YPL051W, strain arl3, active compounds read low 0.985 | S. cerevisiae deletion strains, locus YPL055C, strain LGE1, active compounds read low 1.01 and 0.996 | S. cerevisiae deletion strains, locus YPL078C, strain atp4, active compounds read low 0.978 | S. cerevisiae deletion strains, locus YPL106C, strain sse1, active compounds read low 0.962 | S. cerevisiae deletion strains, locus YPL240C, strain hsp82, active compounds read low 0.987 | S. cerevisiae deletion strains, locus YPL241C, strain CIN2, active compounds read low 1.01 and 0.997 | S. cerevisiae deletion strains, locus YPL256C, strain CLN2, active compounds read low 0.996 | S. cerevisiae deletion strains, locus YPR119W, strain clb2, active compounds read low 0.969 | S. cerevisiae deletion strains, locus YPR141C, strain kar3, active compounds read low 0.99 | S. cerevisiae deletion strains, locus YPR163C, strain tif3, active compounds read low 0.979 | S. cerevisiae deletion strains, locus YPR167C, strain met16, active compounds read low 0.975 | S. cerevisiae deletion strains, strain wtn01, active compounds read low 0.969 | S. cerevisiae strains, strain wild type, active compounds read low 1

Reference: PubChem BioAssay AID1159580 (chemical genetic matrix, 2015)
